Assay [1] deals with Human papillomavirus type 1a protein E7 (residues 44-93). The assay is described as follows: small molecules binding HPV E7 44-93 – biochemical, small-molecule microarray, residues 44-93, 635 nm fluorescence, primary screen (AID 1108).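 Further: E7 fragment applied at 1 µg/mL in TBST for 1 h at 4 C; score combines spot fluorescence with its signal to noise ratio.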 The conditions noted are these: fluorescence 635 nm, higher = more signal.
Assay [2] in a line: hepatitis C replication reporter changes, two-sided – Huh7 cells, luciferase reporter, HCV replication inhibitor project, primary screen (AID 1109).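 Further: huh7 hepatoma cells harbouring a luciferase neomycin HCV replicon reporter; luciferase luminescence as measure of HCV replicon replication; test concentration not given here.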 The note with it: Huh7 HCV replicon luciferase reporter, 48 h; higher = more signal.
The target in assay [3] is Left-right determination factor 2 (Homo sapiens) (UniProt O00292). The assay is described as follows: small molecules binding LEFTY2 protein – biochemical, small-molecule microarray, 635 nm fluorescence scan, primary screen (AID 1110). The note with it: higher = more signal.
Assay [4] deals with Calmodulin-1 (Homo sapiens) (UniProt P0DP23). The assay is described as follows: small molecules binding calmodulin-1 with EGTA – biochemical, small-molecule microarray, Cy5-labelled CALM1, profiling panel (AID 1111).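 Further: labelled calmodulin applied in Tris saline Tween buffer holding calcium plus EGTA and DTT.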 The conditions noted are these: Cy5-CALM1 binding fluorescence, higher = more signal.
Assay [5] shares this target. The assay is described as follows: small molecules binding Ca-loaded calmodulin-1 – biochemical, small-molecule microarray, Cy5-labelled CALM1, plus calcium, artefact control for SMM control-protein annotation, profiling panel (AID 1112).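 Further: score merges spot fluorescence with signal to noise from triplicate slides.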 The note with it: Cy5-CALM1 binding fluorescence, higher = more signal.
The nature of assay [6]: probe aWnt5a binding to arrayed compounds – biochemical, biotinylated probe, 635/667 nm fluorescence, primary screen (AID 1113).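 Further: score merges 667 nm fluorescence intensity with signal-to-noise per printed feature.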 The note with it: small-molecule microarray, higher = more signal.
The nature of assay [7]: probe aShh binding to arrayed compounds – biochemical, biotinylated probe, 635/667 nm fluorescence, primary screen (AID 1114).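 Further: probe is biotin-labelled aShh protein from a stem cell growth factor screen; measures binding of labelled protein to compounds printed on the slide; score merges feature fluorescence at 667 nm with signal-to-noise.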 The note with it: small-molecule microarray, higher = more signal.
The nature of assay [8]: probe aNog binding to arrayed compounds – biochemical, biotinylated probe, 635/667 nm fluorescence, primary screen (AID 1115).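 Further: probe is biotinylated aNog protein used at 0.15 µg/mL for 1 h at 4 C; z-score combines 667 nm fluorescence of each spot with its signal to noise.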 The note with it: small-molecule microarray, higher = more signal.
The target of assay [9] is Torsin-1A-interacting protein 1 (Homo sapiens) (UniProt Q5JTV8). Nature of the assay: compound microarray binding of lysate hLAP1 – cell lysate, small-molecule microarray, COS7 lysate, 635/667 nm fluorescence, primary screen (AID 1116). The conditions noted are these: 635 nm fluorescence, higher = more signal.
The target of assay [10] is Alpha-bungarotoxin (Bungarus multicinctus) (UniProt P60615). The assay is described as follows: compounds binding labelled alpha-BTX control protein – biochemical, small-molecule microarray, Alexa647 label, 635/667 nm fluorescence, artefact control for SMM control protein annotation, profiling panel (AID 1117). The note with it: alpha-BTX-A647 binding fluorescence, higher = more signal.

In assay [11] the target is Albumin (Bos taurus) (UniProt P02769). Nature of the assay: compounds binding labelled BSA control protein – biochemical, small-molecule microarray, Alexa647 label, 635/667 nm fluorescence, artefact control for SMM control protein annotation, profiling panel (AID 1118).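 Further: score merges 667 nm emission intensity and signal-to-noise per printed compound spot.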 The conditions noted are these: BSA-A647 binding, fluorescence 635 nm, higher = more signal.
Assay [12] in a line: probe aXIP binding to arrayed compounds – biochemical, NeuroSMM set, 635/667 nm fluorescence, primary screen (AID 1119).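 Further: probe is the protein aXip251-270 applied at 1 µg/mL to compound-printed slides; binding of probe to printed compounds measured as 667 nm fluorescence plus signal to noise.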 The note with it: small-molecule microarray, higher = more signal, called active from +8 up or from −8 down.
Assay [13] is described as follows: probe aNOTCH3 binding on compound microarray – biochemical, small-molecule microarray, 635/667 nm fluorescence, primary screen (AID 1120).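 Further: probe is a biotin-tagged antibody raised against NOTCH3 rather than NOTCH3 protein; score merges spot fluorescence near 667 nm with spot signal to noise.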 The note with it: higher = more signal.
The nature of assay [14]: probe aNOTCH2 binding on compound microarray – biochemical, small-molecule microarray, 635/667 nm fluorescence, primary screen (AID 1121).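 Further: score merges feature fluorescence read at 667 nm with its signal to noise.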 The note with it: higher = more signal.
The target of assay [15] is Carbonic anhydrase 2 (Homo sapiens) (UniProt P00918). The assay is described as follows: compounds binding carbonic anhydrase 2 – biochemical, small-molecule microarray, Alexa647-labelled CAII, profiling panel (AID 1122). The conditions noted are these: CAII-A647 binding fluorescence, higher = more signal.
Assay [16] in a line: COS7 lysate on small-molecule microarray, probe aHis, 635 nm (AID 1123).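 Further: z-score combines 667nm fluorescence intensity with signal-to-noise per printed compound spot.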 The conditions noted are these: COS7 cell lysate, fluorescence, higher = more signal.
Assay [17] can be described thus: probe aLAP1 signal on lysate-treated microarray – cell lysate, small-molecule microarray, COS7 lysate, primary screen (AID 1124).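 Further: lysate comes from COS7 cells expressing LAP1 and is applied at 0.3 µg/mL; score merges spot fluorescence near 667 nm with signal-to-noise over triplicate slides.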 The conditions noted are these: probe aLAP1, fluorescence, higher = more signal.
For assay [18], the system named is Sam68 (KHDRBS1). Nature of the assay: compounds binding KHDRBS1 protein – biochemical, small-molecule microarray, 635 nm fluorescence, primary screen (AID 1125).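 Further: score merges 667 nm channel intensity with signal to noise over triplicate slides.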 The conditions noted are these: higher = more signal.
Assay [19] concerns Chordin-like protein 2 (CHRDL2). Nature of the assay: compounds binding chordin-like 2 – biochemical, small-molecule microarray, 635 nm fluorescence, primary screen (AID 1126).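 Further: printed compound slides probed with Chrdl2 protein at 4 µg/mL for 1 h at 4 C; score merges 667 nm emission intensity with signal to noise over three replicate slides.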 The note with it: fluorescence 635 nm, higher = more signal.
In assay [20] the target is Concanavalin-A (Canavalia ensiformis) (UniProt P02866). The assay is described as follows: compounds binding concanavalin A lectin – biochemical, small-molecule microarray, Alexa647 label, 635 nm, artefact control for SMM control protein annotation, primary screen (AID 1127).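 Further: z combines 667 nm emission intensity with signal-to-noise across three replicate slides.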 The note with it: ConA-A647 binding fluorescence, higher = more signal.

In PubChem BioAssay one finds composite z-score, z-score and composite Z-score data, which are given here for five compounds.

Values joined by “and” are separate entries in the source; they are usually repeats but may differ in a detail not shown here. Identical values can stand only once. Active and inactive are the calls of the source.

Chain of Concanavalin-A (Canavalia ensiformis) (P02866 whole entry, looked up): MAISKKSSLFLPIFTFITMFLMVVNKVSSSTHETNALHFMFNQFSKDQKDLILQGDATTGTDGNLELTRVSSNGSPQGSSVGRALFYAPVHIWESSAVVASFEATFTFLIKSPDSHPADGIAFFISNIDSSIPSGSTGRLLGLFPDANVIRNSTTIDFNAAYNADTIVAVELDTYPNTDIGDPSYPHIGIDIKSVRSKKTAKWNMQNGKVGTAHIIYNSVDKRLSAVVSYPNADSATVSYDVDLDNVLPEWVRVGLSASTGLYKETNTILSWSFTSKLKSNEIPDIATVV
Chain of Torsin-1A-interacting protein 1 (Homo sapiens) (Q5JTV8 whole entry, looked up): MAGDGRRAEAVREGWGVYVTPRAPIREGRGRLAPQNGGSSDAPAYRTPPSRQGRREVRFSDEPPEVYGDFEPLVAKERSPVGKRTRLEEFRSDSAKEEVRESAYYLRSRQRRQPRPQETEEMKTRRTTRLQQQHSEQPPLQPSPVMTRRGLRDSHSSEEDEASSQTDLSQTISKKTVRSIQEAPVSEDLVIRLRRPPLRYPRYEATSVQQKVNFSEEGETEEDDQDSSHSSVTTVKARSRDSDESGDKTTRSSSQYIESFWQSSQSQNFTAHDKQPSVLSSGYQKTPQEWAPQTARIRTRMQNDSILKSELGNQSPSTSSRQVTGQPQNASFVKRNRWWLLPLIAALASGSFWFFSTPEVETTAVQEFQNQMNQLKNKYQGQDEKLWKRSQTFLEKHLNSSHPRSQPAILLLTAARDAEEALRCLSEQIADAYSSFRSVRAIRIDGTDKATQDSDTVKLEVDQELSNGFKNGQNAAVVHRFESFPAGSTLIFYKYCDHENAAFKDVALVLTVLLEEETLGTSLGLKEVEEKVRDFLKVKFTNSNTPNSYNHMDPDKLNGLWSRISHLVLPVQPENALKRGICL
Chain of Left-right determination factor 2 (Homo sapiens) (O00292 whole entry, looked up): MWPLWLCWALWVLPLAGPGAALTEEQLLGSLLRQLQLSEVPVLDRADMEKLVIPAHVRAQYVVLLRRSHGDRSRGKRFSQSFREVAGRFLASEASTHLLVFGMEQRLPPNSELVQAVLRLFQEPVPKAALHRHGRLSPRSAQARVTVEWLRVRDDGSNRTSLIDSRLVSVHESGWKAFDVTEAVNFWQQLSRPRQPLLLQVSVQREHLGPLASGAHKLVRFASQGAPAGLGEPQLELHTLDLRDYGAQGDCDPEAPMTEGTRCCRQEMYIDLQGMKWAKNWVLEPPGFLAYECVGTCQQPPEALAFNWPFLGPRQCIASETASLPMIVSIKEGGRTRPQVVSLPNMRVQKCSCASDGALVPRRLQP
Chain of Albumin (Bos taurus) (P02769 whole entry, looked up): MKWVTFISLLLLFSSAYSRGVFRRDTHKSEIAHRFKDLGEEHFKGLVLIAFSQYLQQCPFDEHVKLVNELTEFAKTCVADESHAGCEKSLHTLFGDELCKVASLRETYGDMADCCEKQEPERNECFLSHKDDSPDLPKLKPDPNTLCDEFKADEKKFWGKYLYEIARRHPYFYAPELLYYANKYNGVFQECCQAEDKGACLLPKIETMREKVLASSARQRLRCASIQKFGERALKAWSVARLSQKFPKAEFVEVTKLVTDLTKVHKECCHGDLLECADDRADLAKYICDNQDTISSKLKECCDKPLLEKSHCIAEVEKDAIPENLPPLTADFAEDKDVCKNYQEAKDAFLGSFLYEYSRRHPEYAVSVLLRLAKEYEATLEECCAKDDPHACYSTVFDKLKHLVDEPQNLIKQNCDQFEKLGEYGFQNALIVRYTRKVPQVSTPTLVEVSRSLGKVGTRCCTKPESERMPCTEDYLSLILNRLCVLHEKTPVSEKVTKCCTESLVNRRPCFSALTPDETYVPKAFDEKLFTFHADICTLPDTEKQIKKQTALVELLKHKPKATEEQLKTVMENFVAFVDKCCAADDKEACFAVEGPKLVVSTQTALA
Chain of Alpha-bungarotoxin (Bungarus multicinctus) (P60615 whole entry, looked up): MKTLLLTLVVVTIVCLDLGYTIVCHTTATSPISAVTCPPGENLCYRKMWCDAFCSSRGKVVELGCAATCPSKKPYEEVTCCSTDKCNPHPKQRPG

As for `Cc1ccc(S(=O)(=O)N[C@H]2COC(=O)[C@@H](C)COC(=O)[C@H](C)NC(=O)CC=C[C@H]2C)cc1`, the composite z-score was -0.799 in [1]; 0.715 in [3]; -0.82 in assay [4]; -0.994 in assay [5]; 0.027 in assay [6]; 0.0538 in assay [7]. Further, the composite z-score in [8] is -0.234; in assay [9], 1.09; in assay [10] it was -0.458; in assay [11] it was -0.965; in assay [13], -0.0931; in assay [14], -0.14. For the same compound, the composite z-score in assay [15] was -0.338; in assay [16] it was -0.49; in assay [17], -0.34; in assay [18], 0.122; in assay [19] it was 0.954; in assay [20], -0.681. Besides, the z-score in [2] is -0.128. The composite Z-score in assay [12] was 1.17 (inactive).
Regarding `CC(C)[Si]1(C(C)C)OCc2cc(CCCc3cc4c(c(CCc5ccccc5)n3)[Si](C(C)C)(C(C)C)OC4)nc(CCc3ccccc3)c21`, the composite z-score was 0.206 and 0.469 in [1]; 0.0155 and 0.497 in assay [3]; -0.372 and -0.238 in assay [4]; 0.797 and -0.487 in [5]; -0.152 and -0.148 in assay [6]; -0.27 and 0.0141 in [7]. For the same compound, the composite z-score in [8] was -0.139 and -0.0168; in assay [9], -0.421 and 0.248; in assay [10] it was -1.36 and 0.0493; in assay [11] it was -1.72 and -0.26; in [13], -0.124 and -0.0578; in [14], -0.125 and -0.108. Further, the composite z-score in assay [15] was -0.139 and 0.0411; in assay [16], 0.002 and 0.081; in assay [17], 0.485 and 0.0666; in assay [18] it was 0.23 and 0.716; in [19], -0.126 and 0.424; in [20], -1.42 and 0.124. For the same compound, in [2], the z-score is -1.17 and -0.347. For the same compound, the composite Z-score in [12] is -0.436 (inactive) and -0.38 (inactive).
As to `C[C@@H](ON=C1[C@H]2CCn3c(=O)n(-c4ccccc4)c(=O)n3[C@H]2[C@H](O)[C@@H]2O[C@H]12)c1cn([C@H](CO)Cc2ccccc2)nn1`, the composite z-score was 0.46 in [1]; 0.605 in assay [3]; 0.0208 in [4]; -0.549 in [5]; -0.148 in assay [6]; -0.358 in [7]. The composite z-score in assay [8] was -0.364; in assay [9], -0.0609; in assay [10], 0.24; in [11], 0.0073; in assay [13], -0.216; in assay [14], -0.17. Further, the composite z-score in assay [15] was -0.0324; in assay [16], 0.392; in assay [17], 0.012; in assay [18], 0.209; in [19], 0.353; in [20], 0.349. For the same compound, in [2], the z-score is -3.71. For the same compound, the composite Z-score in assay [12] was 0.116 (inactive).
In the case of `CO[C@@H]1COC(=O)[C@H](Cc2ccccc2)NC(=O)CC=C[C@@H](C)[C@H](OC)COC(=O)[C@@H](C)NC(=O)CC=C[C@H]1C`, the composite z-score is 0.946 and 0.026 in [1]; 0.79 and 0.972 in assay [3]; -0.913 and -0.79 in assay [4]; -1.89 and -1.85 in [5]; -0.1 and -0.22 in assay [6]; -0.362 and -0.102 in assay [7]. The composite z-score was -0.201 and -0.278 in assay [8]; 0.596 and -0.19 in assay [9]; -0.527 and -0.862 in assay [10]; -1.24 and 0.871 in assay [11]; 0.0522 and -0.023 in assay [13]; -0.173 and -0.214 in [14]. The composite z-score in assay [15] is -0.0035 and 0.27; in [16], -0.0816 and -0.0434; in assay [17] it was -0.502 and 0.07; in [18], 1.09 and 0.672; in assay [19], 1.03 and 1.43; in assay [20], -0.85 and -0.233. The z-score in assay [2] is -0.198 and 0.903. In assay [12], the composite Z-score is -0.17 (inactive) and -0.452 (inactive).
Turning to `O=c1n(-c2ccccc2)c(=O)n2n1CC[C@@H]1C(=NOC[C@@H](O)COCc3ccco3)[C@H]3O[C@H]3[C@@H](O)[C@@H]12`, the composite z-score in assay [1] was 0.334 and -1.78; in assay [3] it was 0.549 and 0.474; in [4] it was -0.288 and -0.601; in assay [5], -1.31 and -0.958; in assay [6] it was -0.0659 and -0.0276; in assay [7], -0.367 and -0.0035. The composite z-score in assay [8] was -0.261 and -0.0733; in [9], 0.721 and 0.223; in assay [10] it was 0.719 and 0.0807; in assay [11], -0.73 and 0.143; in [13], -0.173 and -0.268; in assay [14], -0.122 and -0.174. Further, the composite z-score is -0.14 and 0.0148 in [15]; -0.251 and -0.862 in [16]; -0.0025 and -0.111 in assay [17]; 0.623 and -0.34 in [18]; 1.31 and 0.628 in assay [19]; -0.331 and 0.101 in assay [20]. For the same compound, the z-score in assay [2] is 0.273 and -3.95. The composite Z-score in assay [12] was -0.014 (inactive) and 0.545 (inactive).
